High-throughput results (PubChem BioAssay)
FEN1 inh: inhibitors of human flap endonuclease 1; P39748; Recombinant FEN1 flap cleavage, fluorescence, 15 min; Potency, µM (doses to about 114 µM), for inactives: at the highest dose activity change, negative = inhibition, usual class: inhibitors; 0.35% of 390,000 active; note: potency is the fitted concentration of half-maximal effect; % is set by controls: 0 for no effect and ±100 for the full control effect; nearly all actives have a fitted effect of over 65% in size
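In this screen, 50 nM flap DNA substrate was added to 10 nM FEN1 pretreated with compound for 15 min at room temperature; cleavage was followed with reads at 0 and 15 min, and Hill fitting gave concentration–response parameters.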
WRN helicase inh: inhibitors of human WRN helicase; WRN helicase unwinding, fluorescent forked duplex, kinetic; Potency, µM (highest dose often 114 µM), inactives show top-dose activity change, negative = inhibition, most hits filed as inhibitors; 0.46% of 360,000 active; AID 651768; note: potency is the fitted concentration of half-maximal effect; % is set by controls: 0 for no effect and ±100 for the full control effect; nearly all actives have a fitted effect of over 55% in size
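Fluorescence dequenching readout, ex 525 nm/em 598 nm, kinetic mode: forked duplex DNA (100 nM final) with adjacent fluorophore and quencher unwound by WRN (20 nM final) with 2 mM ATP. Compound preincubation 15 min, room temperature.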
Pol eta inh-1: inhibitors of human DNA polymerase eta; Q9Y253; recombinant Pol eta, fluorescent DNA replication assay; Potency, µM (top dose mostly 114 µM), inactives show top-dose activity change, negative = inhibition, hits mostly inhibitors; 1.2% of 390,000 active; AID 588591; note: potency is the fitted concentration of half-maximal effect; % is set by controls: 0 for no effect and ±100 for the full control effect
Target sequence (Q9Y253 whole entry, looked up): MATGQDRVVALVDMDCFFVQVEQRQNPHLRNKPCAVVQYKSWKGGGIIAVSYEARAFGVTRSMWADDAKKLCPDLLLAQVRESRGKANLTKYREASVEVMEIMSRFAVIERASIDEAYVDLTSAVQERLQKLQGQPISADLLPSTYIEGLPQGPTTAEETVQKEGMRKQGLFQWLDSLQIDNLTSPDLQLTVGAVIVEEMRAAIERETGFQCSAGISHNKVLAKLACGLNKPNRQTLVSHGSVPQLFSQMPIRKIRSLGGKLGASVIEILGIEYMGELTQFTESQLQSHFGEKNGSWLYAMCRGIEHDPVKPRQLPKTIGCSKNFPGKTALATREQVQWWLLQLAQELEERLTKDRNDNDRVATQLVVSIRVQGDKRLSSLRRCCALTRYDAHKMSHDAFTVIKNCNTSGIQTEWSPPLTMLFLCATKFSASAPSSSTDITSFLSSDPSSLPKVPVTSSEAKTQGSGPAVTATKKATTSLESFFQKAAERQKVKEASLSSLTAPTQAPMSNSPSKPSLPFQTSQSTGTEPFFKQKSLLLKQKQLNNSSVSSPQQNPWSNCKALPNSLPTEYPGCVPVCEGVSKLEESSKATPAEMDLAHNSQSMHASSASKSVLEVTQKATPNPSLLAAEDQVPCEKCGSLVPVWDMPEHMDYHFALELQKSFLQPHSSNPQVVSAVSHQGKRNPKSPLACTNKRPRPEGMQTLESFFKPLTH
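Pol eta (10 nM) was preincubated with compounds for 15 min at room temperature, after which fluorescent replication substrate (50 nM final) was added to start the reaction. Fluorescence was read kinetically at 0 and 10 min.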
Pol kappa inh-1: DNA polymerase kappa (human) inhibition; purified Pol kappa, fluorescent DNA synthesis assay, 10 min; Potency, µM (doses to about 107 µM), for the others: at the highest dose activity, negative = inhibition, actives largely listed as inhibitors; 0.53% of 400,000 active; note: potency is the fitted concentration of half-maximal effect; % is set by controls: 0 for no effect and ±100 for the full control effect
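10 nM Pol kappa preincubated 15 min at room temperature with compounds, then reaction started with substrate at 50 nM final. Fluorescence read kinetically at 0 and 10 min; buffer-only wells served as negative control.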
POLB inh: DNA polymerase beta (human) inhibition; Pol beta primer extension/strand displacement, fluorescence kinetic; AID 485314; Potency, µM (top dose mostly 114 µM), for inactives: top-dose activity change, negative = inhibition, most hits filed as inhibitors; P06746; 1.3% of 340,000 active; note: potency is the fitted concentration of half-maximal effect; % is set by controls: 0 for no effect and ±100 for the full control effect
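10 nM enzyme + cpd, 15 min RT; start with substrate 50 nM final; read 0 min and after 10 min RT. Corrected, normalized data; 4-parameter Hill curve fit.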
POLI inh: DNA polymerase iota (human) inhibition; Q9UNA4; AID 588590; 1% of 390,000 active; Pol iota fluorescent replication assay, 10 min; Potency, µM (series often up to 115 µM), for the others: at the top dose activity, negative = inhibition, hits mostly inhibitors; note: potency is the fitted concentration of half-maximal effect
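Fluorescent replication assay read twice, at 0 min and 10 min after adding 50 nM (final) substrate. Enzyme (10 nM) and compounds were first incubated 15 min at room temperature; enzyme-free buffer wells were negative controls.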
GALK inh confirm: confirmation of human galactokinase (GALK) inhibitors; shares compounds with Pol eta inh-1; purified GALK, Kinase-Glo ATP depletion luminescence; Potency, µM (highest dose often 115 µM), without a hit: at the top dose activity, negative = inhibition, usual class: inhibitors; 70% of 150 active; AID 2015
GALK redox cs: redox cycling activity in phenol red-HRP assay. shares compounds with Pol eta inh-1. Phenol red-HRP H2O2 redox cycling, absorbance 600 nm. Potency, µM (doses to about 115 µM), inactives show at the top dose activity change, negative = H2O2 signal, usual class: inhibitors. 40% of 150 active
HEK293 tox: reduces HEK-293 cell viability in GALK counter-screen | 10% of 170 active | AID 2547 | HEK-293 viability, ATP luminescence (CellTiter-Glo), 24/48 h | shares compounds with Pol eta inh-1 | Potency, µM (top dose mostly 46.1 µM), for inactives: at the top dose activity change, negative = cytotoxicity, usual class: inhibitors; note: potency is the fitted concentration of half-maximal effect; % is set by controls: 0 for no effect and ±100 for the full control effect
Pol kappa inh-2: Pol kappa (human) inhibition, cherry-pick confirmation; Potency, µM, most hits filed as inhibitors; shares compounds with Pol eta inh-1; 76% of 920 active; purified Pol-kappa, fluorescent strand-displacement substrate; note: potency is the fitted concentration of half-maximal effect
Pol eta inh-2: Pol eta (human) inhibition, cherry-pick confirmation; 64% of 2,600 active; Potency, µM, most hits filed as inhibitors; Pol eta primer extension, TAMRA/BHQ fluorescence, 10 min; AID 720502; shares compounds with Pol eta inh-1; note: potency is the fitted concentration of half-maximal effect
* hit, by the source's call; ? = inconclusive; / = no result shown; [ ] = remark or other dose. Shown are actives, neighbours in structure and some others; about 2.4% of the full set was active somewhere. Calls come from the whole dose curve; as a rule, active = well fitted curve in the direction sought with a large enough effect; inconclusive = small, poorly fitted or top-dose-only effect, or another doubt; inactive = no such curve, though single readings can be large; an effect the other way counts as inactive or inconclusive.

SMILES	FEN1 inh	WRN helicase inh	Pol eta inh-1	Pol kappa inh-1	POLB inh	POLI inh	Pol eta inh-2	others
CCCn1c2ccccc2c2nnc(SCCN3CCOCC3)nc21	-8%	0%	-16%	-1%	?	60%	/
Cn1nnnc1SCC1=C(C(=O)O)N2C(=O)C(NC(=O)Cn3nc(C(F)F)cc3C3CC3)C2SC1 (centres undefined)	0%	-11%[11.6 µM]	20µM*	?	18µM*	35µM*	?
O=C(NC1CCCc2ccccc21)c1ccc2c(c1)sc1nc(-c3ccccc3)cn12 (centres undefined)	3%	/	-9%	7%	-1%	30%	/
CCSc1nnc(NC(=O)C2CC=CCC2C(=O)O)s1 (centres undefined)	-12%	-15%[57.1 µM]	20µM*	-3%	32µM*	?	?
CC(=O)Nc1cccc(NC(=O)CSc2nc(C3CC3)nc3ccccc23)c1	5%	-13%	-17%	-4%	?	28%	/
Cc1cc(NS(=O)(=O)c2ccc(NC(=O)/C=C/c3ccc(C)o3)cc2)nc(C)n1	?	-16%[11.6 µM]	45µM*	-33%	9%	-67%	76*
Cc1nnc(NC(=O)CSc2nnc3c(n2)[nH]c2ccccc23)s1	-15%	/	11%	-7%	14%	-22%	/
Cn1c(SCC(=O)N/N=C/c2ccco2)nc2ccccc21	21%	5%	3%	-1%	-13%	25%	/
O=C(NC12CC3CC(CC(C3)C1)C2)c1ccc(=O)oc1	-5%	5%	-3%	-6%	9%	18%	/
Cc1cccc(OCC(=O)Nc2nnc(S(=O)(=O)N3CCc4ccccc43)s2)c1	1%	/	89µM*	?	18%	?	?
CS(=O)(=O)N1CCN(/[N+]([O-])=N/Oc2ccc([N+](=O)[O-])cc2[N+](=O)[O-])CC1 (tested in a mixture with another compound)	-17%	/	/	-14%	/	?	/
CCOC(=O)Cc1csc(-n2sc3ccccc3c2=O)n1	?	-22%[11.6 µM]	40µM*	-28%	?	-17%	?
CCOC(=O)c1cc2c(=O)n3cccc(C)c3nc2n(Cc2ccco2)c1=NC(=O)c1cccnc1	-21%	?	20µM*	?	35µM*	?	?
Cc1ccccc1NC(=O)CSc1[nH]c(=O)cc(C)c1C#N	?	-27%[57.1 µM]	20µM*	?	3%	?	?
Cc1nnc(NC(=O)c2cc(-c3ccncc3)nc3c(C)cccc23)s1	-22%	-11%	45µM*	-11%	7%	79µM*	67*
CC(/C=N/NC(=O)c1ccc(CN2c3cccc4cccc(c34)S2(=O)=O)cc1)c1ccccc1 (centres undefined)	7%	-29%	?	-6%	6%[57.1 µM]	-6%	/
C/C=C\C=C/C(=O)Nc1cccc(C2=NOC3(C2)C[C@@H](C(N)=O)N(C(=O)C2(C)CC2)C3)c1 (some centres undefined)	-14%	-9%[11.6 µM]	?	-13%	29%	45µM*	67*
COc1ccc2[nH]c(O)c(N=NC(=O)c3ccc(NS(=O)(=O)c4cccs4)cc3)c2c1	?	?	3.5µM*	79µM*	/	40µM*	38*	Pol kappa inh-2=17*
COC(=O)c1sc(-c2ccc(C(C)(C)C)cc2)cc1NC(=O)c1ccccc1C(=O)O	-9%	2%[11.6 µM]	89µM*	2%	?	-19%	/	Pol kappa inh-2=?
Clc1nc(-c2ccccc2)c2ccccc2n1	6%	16%	-1%	1%	10%	46%	/
O=c1[nH]c(/C=C/c2cccc([N+](=O)[O-])c2)c([N+](=O)[O-])c(=O)[nH]1	-3%	-5%[11.6 µM]	25µM*	-3%	-21%	?	/	GALK inh confirm=38µM*;GALK redox cs=2%;HEK293 tox=7%
CC(C(=O)NC1C(=O)N2C(C(=O)O)=C(CSc3nnnn3C)CSC12)n1cc(Br)cn1 (centres undefined)	3%	-10%	32µM*	?	18µM*	?	?
O=C(C=C1SCCS1)/C=C/c1ccco1	-13%	?	18µM*	?	22µM*	35µM*	?
CC(=O)c1ccc(S(=O)(=O)N(CCCO)Cc2cc3cc(C)ccc3[nH]c2=O)cc1	-12%	-11%	50µM*	-26%	40µM*	?	60*
COc1ccc(N2CC(C(=O)Nc3nnc(SCCC4OCCO4)s3)CC2=O)cc1 (centres undefined)	-22%	-3%	35µM*	-29%	14µM*	-14%	?
SMILES	FEN1 inh	WRN helicase inh	Pol eta inh-1	Pol kappa inh-1	POLB inh	POLI inh	Pol eta inh-2	others
O=C(O)/C=C/C(=O)Nc1cccc2cccnc12	-5%	1%	-13%	1%	10%	-4%	/
CCOc1ccccc1NC(=O)N1CCc2c(sc3c2CCCC3)C1c1ccccc1 (centres undefined)	4%	/	-19%	-3%[60.1 µM]	2%	21%	/
CCOC(=O)N1CCC(N2Cc3cccc(C(=O)NCc4ccccc4OC)c3C2=O)CC1	9%	-4%	-2%	-8%	14%	-15%	/
Cc1ccc(C(=O)NCC(c2ccc3c(c2)OCO3)N2CCN(c3ccc(F)cc3)CC2)cc1 (centres undefined)	-1%	/	-8%	-4%[60.1 µM]	0%	-2%	/
CCN(CC)CCCNc1ncnc2ccccc12	-13%	-7%	-18%	-11%	2%	21%	/
COc1ccc2c(c1)c1c(c(=O)n(-c3ccc(OC)c(OC)c3)c(=O)n1Cc1ccc(F)cc1)n2C	2%	/	-1%	-5%	1%	6%	/
CCOC(=O)c1nc(NCc2ccc(Cl)cc2)c2c(C)noc2n1	-5%	/	-5%	-5%[60.1 µM]	8%	19%	/
